Assay [1] in a line: BSK_4H_Eotaxin3: BioMAP Diversity Plus: 4H Assay for Eotaxin 3 Biomarker Activity (AID 2283000).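 On outcome: CCL26 protein level quantified by ELISA in parallel with SRB cytotoxicity check.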 The following applies: primary human endothelial cells (HUVEC); actives raise or lower the signal. Summed up: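 HUVEC, 24 h post-dose, ELISA for Eotaxin-3/CCL26. Gain or loss of signal fitted bidirectionally vs DMSO baseline.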
Assay [2] deals with human Retinoic Acid Receptor beta (RARb), RARB (gene 5915) (UniProt P10826). The assay can be described thus: ATG_RARb_TRANS: Attagene TRANS-FACTORIAL HepG2 Assay for human Retinoic Acid Receptor beta (AID 2283004; active means hit-call score of the fitted dose curve at least 0.9, where 1 is the maximum). In short, it runs like this:
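HepG2 cells transiently transfected with multiplexed GAL4-UAS reporter units expressing chimeric NR–Gal4 fusions; 24 h compound exposure. Reporter mRNA quantified by RT-PCR, 6-FAM labelling, HpaI digestion and capillary electrophoresis; gain-of-signal fitted against DMSO baseline.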

For assay [3], the target named is Retinoic acid receptor alpha (Homo sapiens) (UniProt P10276). The assay can be described thus: ATG_RARa_TRANS: Attagene TRANS-FACTORIAL HepG2 Assay for human Retinoic Acid Receptor alpha (RARa) (AID 2283005; active means hit-call score of the fitted dose curve at least 0.9, where 1 is the maximum). Summed up: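 HepG2 cells transiently transfected with multiple reporter units expressing chimeric RARα-GAL4 fusion, with GAL4-UAS-driven reporters. After 24 h compound exposure, reporter mRNA induction quantified by RT-PCR and capillary electrophoresis with fluorescent labeling; gain-of-signal fitted relative to DMSO control.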
Sequence of Retinoic acid receptor alpha (Homo sapiens) (P10276 whole entry, looked up, the tested form may be a part): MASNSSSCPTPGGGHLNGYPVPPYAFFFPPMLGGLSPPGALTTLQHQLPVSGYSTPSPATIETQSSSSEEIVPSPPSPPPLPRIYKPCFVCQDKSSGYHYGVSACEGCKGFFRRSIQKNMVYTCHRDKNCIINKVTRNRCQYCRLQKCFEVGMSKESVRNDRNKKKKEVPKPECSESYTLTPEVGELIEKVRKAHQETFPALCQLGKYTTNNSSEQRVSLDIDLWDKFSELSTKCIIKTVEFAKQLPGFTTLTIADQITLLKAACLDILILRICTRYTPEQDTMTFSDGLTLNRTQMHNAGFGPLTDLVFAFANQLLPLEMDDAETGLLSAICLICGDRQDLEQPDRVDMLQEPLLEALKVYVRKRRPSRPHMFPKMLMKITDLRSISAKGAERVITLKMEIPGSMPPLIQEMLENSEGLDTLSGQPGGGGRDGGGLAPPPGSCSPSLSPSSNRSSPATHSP

Assay [4] is described as follows: BSK_3C_Proliferation: Cell Proliferation Assessment in the BioMAP Diversity Plus: 3C Assay (AID 2283006). The following applies: primary human endothelial cells (HUVEC). In short, it runs like this:
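Read-out is total protein by SRB absorbance at 560 nm, taken as a proxy for relative cell number. Primary human umbilical vein endothelium cultured below confluence was dosed for 48 h, TCA-fixed and SRB-stained; curves were fitted bidirectionally versus DMSO.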

In assay [5] the target is Nuclear receptor subfamily 1 group I member 2 (Homo sapiens) (UniProt O75469). The assay can be described thus: ATG_PXR_TRANS: Attagene TRANS-FACTORIAL HepG2 Assay for human Pregnane X Receptor (PXR) (AID 2283008; active means hit-call score of the fitted dose curve at least 0.9, where 1 is the maximum). Summed up: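 Fluorescence intensity of FAM-labelled, HpaI-digested reporter amplicons, separated by capillary electrophoresis, quantifies induction. HepG2 cells with PXR-Gal4 trans-reporter system were exposed 24 h; DMSO defines baseline.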
Sequence of Nuclear receptor subfamily 1 group I member 2 (Homo sapiens) (O75469 whole entry, looked up, the tested form may be a part): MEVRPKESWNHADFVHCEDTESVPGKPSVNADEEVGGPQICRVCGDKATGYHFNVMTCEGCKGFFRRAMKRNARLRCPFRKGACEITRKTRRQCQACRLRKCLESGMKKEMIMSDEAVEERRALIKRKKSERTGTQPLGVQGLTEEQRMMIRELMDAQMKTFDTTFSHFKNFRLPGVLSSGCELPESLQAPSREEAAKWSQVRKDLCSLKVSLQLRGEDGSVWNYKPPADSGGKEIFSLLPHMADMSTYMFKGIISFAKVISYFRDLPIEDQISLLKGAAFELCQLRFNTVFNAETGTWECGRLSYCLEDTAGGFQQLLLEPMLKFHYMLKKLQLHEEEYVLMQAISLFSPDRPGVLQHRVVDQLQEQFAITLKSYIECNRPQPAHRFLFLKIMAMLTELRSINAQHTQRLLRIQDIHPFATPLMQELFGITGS

Assay [6] deals with human Retinoic Acid Receptor gamma (RARg), RARG (gene 5916) (UniProt P13631). The assay can be described thus: ATG_RARg_TRANS: Attagene TRANS-FACTORIAL HepG2 Assay for human Retinoic Acid Receptor gamma (RARg) (AID 2283009; active means hit-call score of the fitted dose curve at least 0.9, where 1 is the maximum). Summed up:
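Transient transfection of HepG2 with multi-reporter constructs, then 24 h chemical treatment. Total RNA isolated, reverse-transcribed, PCR-amplified, fluorescently labelled and resolved by capillary electrophoresis; activity scored as mRNA induction versus DMSO.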

Assay [7] deals with Retinoic acid receptor RXR-alpha (Homo sapiens) (UniProt P19793). The assay can be described thus: ATG_RXRa_TRANS: Attagene TRANS-FACTORIAL HepG2 Assay for human Retinoid X Receptor alpha (RXRa) (AID 2283012; active means hit-call score of the fitted dose curve at least 0.9, where 1 is the maximum). Summed up:
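Transient transfection of human HepG2 with multiple GAL4-UAS reporter constructs; 24 h compound exposure; total RNA isolated, reverse-transcribed, PCR-amplified, 6-FAM labelled, HpaI-cut, resolved by capillary electrophoresis. Positive-direction fit versus DMSO.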

In assay [8] the target is human Retinoid X Receptor beta (RXRb), RXRB (gene 6257) (UniProt P28702). The experiment in a line: ATG_RXRb_TRANS: Attagene TRANS-FACTORIAL HepG2 Assay for human Retinoid X Receptor beta (RXRb) (AID 2283013; active means hit-call score of the fitted dose curve at least 0.9, where 1 is the maximum). In short, it runs like this: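 Transfect HepG2 with GAL4-UAS multi-reporter constructs (chimeric NR-Gal4, TRANS format); dose compound 24 h; isolate RNA, RT-PCR, FAM primer extension, HpaI digest; quantify by capillary electrophoresis; positive direction vs DMSO.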
Sequence of human Retinoid X Receptor beta (RXRb), RXRB (gene 6257) (P28702 whole entry, looked up, the tested form may be a part): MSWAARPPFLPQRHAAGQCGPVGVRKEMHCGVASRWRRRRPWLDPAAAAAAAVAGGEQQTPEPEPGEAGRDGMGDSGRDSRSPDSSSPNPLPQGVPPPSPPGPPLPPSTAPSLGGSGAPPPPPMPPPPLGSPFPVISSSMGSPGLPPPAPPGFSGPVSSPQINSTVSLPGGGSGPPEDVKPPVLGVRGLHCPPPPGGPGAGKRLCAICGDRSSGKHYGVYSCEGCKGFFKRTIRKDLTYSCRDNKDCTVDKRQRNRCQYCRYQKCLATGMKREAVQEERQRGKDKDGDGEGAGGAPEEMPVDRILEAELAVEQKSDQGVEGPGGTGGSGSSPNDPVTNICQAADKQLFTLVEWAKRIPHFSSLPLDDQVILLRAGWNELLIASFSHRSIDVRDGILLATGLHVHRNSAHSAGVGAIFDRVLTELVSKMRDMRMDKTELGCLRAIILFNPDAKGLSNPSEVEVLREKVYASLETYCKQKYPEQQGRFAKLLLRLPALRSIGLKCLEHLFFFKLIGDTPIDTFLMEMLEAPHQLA

Read-out in assay [9]: E-selectin (Homo sapiens) (UniProt P16581)
The assay can be described thus: BSK_3C_Eselectin: BioMAP Diversity Plus: 3C Assay for Eselectin Biomarker Activity (AID 2283015).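 Further: cell surface E-selectin protein quantified by ELISA 24 h after dosing.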 The following applies: primary human endothelial cells (HUVEC); actives raise or lower the signal. Summed up: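 Primary human umbilical vein endothelial cells (3C system) were dosed with chemical and cell-surface E-selectin measured by ELISA 24 h later. Bidirectional curve fitting used DMSO as negative control and baseline.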

Read-out in assay [10]: Monocyte Chemoattractant Protein-1 (MCP1), CCL2 (gene 6347)
The experiment in a line: BSK_3C_MCP1: BioMAP Diversity Plus: 3C Assay for Monocyte Chemoattractant Protein-1 (MCP1) Biomarker Activity (AID 2283017). Particulars: primary human endothelial cells (HUVEC); actives raise or lower the signal. Summed up: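 Primary human umbilical vein endothelial cells (3C system) were exposed to test chemical for 24 h, after which MCP-1 was quantified by ELISA. Activity was fitted bidirectionally against DMSO as negative control and baseline.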

Read-out in assay [11]: Monocyte Chemoattractant Protein-1 (MCP1), CCL2 (gene 6347)
The experiment in a line: BSK_4H_MCP1: BioMAP Diversity Plus: 4H Assay for Monocyte Chemoattractant Protein-1 (MCP1) Biomarker Activity (AID 2283018). Particulars: primary human endothelial cells (HUVEC); actives raise or lower the signal. Summed up: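 ELISA read-out of MCP-1 from human vascular endothelial primary cells taken at 24 hours after compound exposure. Activity was fitted in both directions relative to DMSO, which served as negative control.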

Read-out in assay [12]: Human Leukocyte Antigen - DR isotype (HLADR), HLA-DRA (gene 3122)
The experiment in a line: BSK_3C_HLADR: BioMAP Diversity Plus: 3C Assay for Human Leukocyte Antigen - DR isotype (HLADR) Biomarker Activity (AID 2283019).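 On outcome: ELISA of cell-surface HLA-DR on HUVEC 24 h after dosing.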 The following applies: primary human endothelial cells (HUVEC); actives raise or lower the signal. Summed up:
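Primary human umbilical vein endothelial cells (3C system) were dosed with compound and cell-surface HLA-DR was quantified by ELISA at 24 h. Activity was fitted bidirectionally against DMSO as negative control and baseline.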

Read-out in assay [13]: Interleukin-8 (IL8), CXCL8 (gene 3576)
The assay can be described thus: BSK_3C_IL8: BioMAP Diversity Plus: 3C Assay for Interleukin-8 (IL8) Biomarker Activity (AID 2283020). Particulars: primary human endothelial cells (HUVEC); actives raise or lower the signal. Summed up: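 ELISA read-out of IL-8 from human umbilical vein endothelium, measured 24 h after chemical dosing. Activity is expressed relative to DMSO negative control, with both increases and decreases fitted.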

Assay [14] concerns the target human RAR-related Orphan Receptor beta (RORb), RORB (gene 6096) (UniProt Q92753). The experiment in a line: ATG_RORb_TRANS: Attagene TRANS-FACTORIAL HepG2 Assay for human RAR-related Orphan Receptor beta (RORb) (AID 2283010; active means hit-call score of the fitted dose curve at least 0.9, where 1 is the maximum). In short, it runs like this:
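Readout is reporter-gene mRNA induction, detected as fluorescence after RT-PCR and capillary electrophoresis, fitted for gain of signal against DMSO controls. Transiently transfected HepG2 liver cells carrying GAL4-UAS reporter constructs were treated for 24 hours.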

Assay [15] has as its target human RAR-related Orphan Receptor gamma (RORg), RORC (gene 6097) (UniProt P51449). The assay can be described thus: ATG_RORg_TRANS: Attagene TRANS-FACTORIAL HepG2 Assay for human RAR-related Orphan Receptor gamma (RORg) (AID 2283011; active means hit-call score of the fitted dose curve at least 0.9, where 1 is the maximum). In short, it runs like this: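 Readout: reporter transcript induction (RT-PCR, fluorescent primer extension, capillary electrophoresis) after 24 h compound exposure of transiently transfected HepG2 cells carrying a RORg-Gal4 chimera and GAL4-UAS reporters; DMSO served as baseline, with increasing signal fitted.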

Read-out in assay [16]: Interleukin-1 alpha (IL1a), IL1A (gene 3552)
The assay can be described thus: BSK_BE3C_IL1a: BioMAP Diversity Plus: BE3C Assay for Interleukin-1 alpha (IL1a) Biomarker Activity (AID 2283016). The following applies: primary human bronchial epithelial cells; actives raise or lower the signal. Summed up:
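BE3C primary human bronchial epithelium; cpd 24 h; IL-1a by ELISA; bidirectional fit vs DMSO; parallel SRB (0.1% SRB, 10% TCA fix, 560 nm) for cytotoxicity.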

Read-out in assay [17]: Intercellular Adhesion Molecule 1 (ICAM1), ICAM1 (gene 3383)
The assay can be described thus: BSK_3C_ICAM1: BioMAP Diversity Plus: 3C Assay for Intercellular Adhesion Molecule 1 (ICAM1) Biomarker Activity (AID 2283003). The following applies: primary human endothelial cells (HUVEC); actives raise or lower the signal. Summed up:
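ICAM-1 levels measured by ELISA after HUVEC cultures in the 3C system had been dosed for 24 h. Gain or loss of signal relative to DMSO was fitted in both directions.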

Assay [18] concerns the target Peroxisome proliferator-activated receptor gamma (Homo sapiens) (UniProt P37231). The experiment in a line: ATG_PPARg_TRANS: Attagene TRANS-FACTORIAL HepG2 Assay for human Peroxisome Proliferator-activated Receptor-gamma (PPARg) (AID 2283007; active means hit-call score of the fitted dose curve at least 0.9, where 1 is the maximum). Summed up:
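Read-out: reporter mRNA induction, detected by fluorescence after RT-PCR and capillary electrophoresis. Transiently transfected human HepG2 liver cells carrying a chimeric NR-Gal4 construct were dosed for 24 h; activity was fitted upward relative to DMSO.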

Inconclusive results are not listed. Calls of active or inactive are those of the source. How the source made its calls, unless noted: active means hit-call score of the fitted dose curve at least 0.9, where 1 is the maximum; inactive means score below 0.9.

As usually defined, the AC50 is the concentration giving half of the maximal activity seen.

Sequence of Retinoic acid receptor RXR-alpha (Homo sapiens) (P19793 whole entry, looked up, the tested form may be a part): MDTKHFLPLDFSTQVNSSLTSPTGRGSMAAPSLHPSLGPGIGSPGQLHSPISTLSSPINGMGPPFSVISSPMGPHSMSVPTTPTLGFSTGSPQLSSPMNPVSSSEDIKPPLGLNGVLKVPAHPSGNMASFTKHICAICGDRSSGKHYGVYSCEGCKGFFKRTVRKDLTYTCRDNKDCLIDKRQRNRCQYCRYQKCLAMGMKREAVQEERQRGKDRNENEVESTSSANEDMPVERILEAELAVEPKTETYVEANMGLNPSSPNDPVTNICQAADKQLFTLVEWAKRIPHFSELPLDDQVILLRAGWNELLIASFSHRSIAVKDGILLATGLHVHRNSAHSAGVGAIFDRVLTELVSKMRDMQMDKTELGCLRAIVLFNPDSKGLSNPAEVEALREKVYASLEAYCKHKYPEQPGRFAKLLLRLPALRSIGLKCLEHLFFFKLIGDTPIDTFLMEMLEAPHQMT
Sequence of human Retinoic Acid Receptor beta (RARb), RARB (gene 5915) (P10826 whole entry, looked up, the tested form may be a part): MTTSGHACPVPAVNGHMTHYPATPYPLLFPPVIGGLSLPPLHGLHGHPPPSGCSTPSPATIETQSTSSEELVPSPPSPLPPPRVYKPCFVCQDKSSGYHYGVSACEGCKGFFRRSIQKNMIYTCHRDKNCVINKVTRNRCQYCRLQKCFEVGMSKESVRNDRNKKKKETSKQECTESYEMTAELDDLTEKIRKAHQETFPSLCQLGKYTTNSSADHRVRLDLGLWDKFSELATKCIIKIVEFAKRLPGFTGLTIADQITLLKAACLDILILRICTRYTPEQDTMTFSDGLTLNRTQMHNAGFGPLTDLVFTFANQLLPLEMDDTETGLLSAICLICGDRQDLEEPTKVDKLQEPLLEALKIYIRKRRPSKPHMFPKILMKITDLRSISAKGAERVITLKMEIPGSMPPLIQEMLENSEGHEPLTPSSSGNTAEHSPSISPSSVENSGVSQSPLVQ
Sequence of E-selectin (Homo sapiens) (P16581 whole entry, looked up): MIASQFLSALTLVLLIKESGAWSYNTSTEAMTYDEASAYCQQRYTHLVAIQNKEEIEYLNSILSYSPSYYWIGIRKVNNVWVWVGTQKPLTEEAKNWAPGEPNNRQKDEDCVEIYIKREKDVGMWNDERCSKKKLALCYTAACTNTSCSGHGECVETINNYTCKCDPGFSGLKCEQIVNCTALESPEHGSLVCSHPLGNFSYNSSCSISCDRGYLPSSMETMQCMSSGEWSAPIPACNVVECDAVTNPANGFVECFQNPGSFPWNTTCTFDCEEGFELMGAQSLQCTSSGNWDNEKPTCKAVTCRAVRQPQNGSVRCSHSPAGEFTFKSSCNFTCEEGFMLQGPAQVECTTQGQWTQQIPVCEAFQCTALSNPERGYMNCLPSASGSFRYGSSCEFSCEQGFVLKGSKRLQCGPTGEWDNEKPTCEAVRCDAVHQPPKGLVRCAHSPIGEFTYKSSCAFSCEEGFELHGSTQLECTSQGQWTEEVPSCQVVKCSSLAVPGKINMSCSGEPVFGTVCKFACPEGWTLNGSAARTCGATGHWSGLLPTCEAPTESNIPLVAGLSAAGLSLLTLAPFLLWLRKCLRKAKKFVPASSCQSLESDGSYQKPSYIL
Sequence of human RAR-related Orphan Receptor beta (RORb), RORB (gene 6096) (Q92753 whole entry, looked up, the tested form may be a part): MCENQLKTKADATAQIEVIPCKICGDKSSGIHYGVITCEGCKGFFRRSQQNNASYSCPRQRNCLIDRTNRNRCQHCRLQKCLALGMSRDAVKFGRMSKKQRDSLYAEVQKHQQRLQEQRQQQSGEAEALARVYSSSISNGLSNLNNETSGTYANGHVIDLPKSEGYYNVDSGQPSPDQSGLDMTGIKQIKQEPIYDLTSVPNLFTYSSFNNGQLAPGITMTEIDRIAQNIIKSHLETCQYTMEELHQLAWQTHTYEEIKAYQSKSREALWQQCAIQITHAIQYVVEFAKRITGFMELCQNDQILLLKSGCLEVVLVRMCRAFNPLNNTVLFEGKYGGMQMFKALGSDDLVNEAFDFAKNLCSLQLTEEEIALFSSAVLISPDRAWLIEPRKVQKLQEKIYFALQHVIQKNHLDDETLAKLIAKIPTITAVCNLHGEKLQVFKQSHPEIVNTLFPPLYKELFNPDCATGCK
Sequence of human Retinoic Acid Receptor gamma (RARg), RARG (gene 5916) (P13631 whole entry, looked up): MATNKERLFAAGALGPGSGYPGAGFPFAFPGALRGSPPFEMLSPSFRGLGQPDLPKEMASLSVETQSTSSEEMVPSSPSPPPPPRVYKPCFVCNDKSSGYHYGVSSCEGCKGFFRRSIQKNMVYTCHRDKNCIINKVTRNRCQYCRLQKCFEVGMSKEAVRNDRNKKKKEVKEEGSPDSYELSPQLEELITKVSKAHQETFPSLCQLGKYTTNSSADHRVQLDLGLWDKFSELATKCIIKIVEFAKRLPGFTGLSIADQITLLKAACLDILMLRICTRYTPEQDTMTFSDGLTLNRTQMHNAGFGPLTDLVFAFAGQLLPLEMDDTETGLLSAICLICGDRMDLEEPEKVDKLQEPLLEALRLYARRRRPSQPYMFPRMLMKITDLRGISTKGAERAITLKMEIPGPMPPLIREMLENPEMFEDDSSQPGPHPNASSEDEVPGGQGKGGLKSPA
Sequence of human RAR-related Orphan Receptor gamma (RORg), RORC (gene 6097) (P51449 whole entry, looked up, the tested form may be a part): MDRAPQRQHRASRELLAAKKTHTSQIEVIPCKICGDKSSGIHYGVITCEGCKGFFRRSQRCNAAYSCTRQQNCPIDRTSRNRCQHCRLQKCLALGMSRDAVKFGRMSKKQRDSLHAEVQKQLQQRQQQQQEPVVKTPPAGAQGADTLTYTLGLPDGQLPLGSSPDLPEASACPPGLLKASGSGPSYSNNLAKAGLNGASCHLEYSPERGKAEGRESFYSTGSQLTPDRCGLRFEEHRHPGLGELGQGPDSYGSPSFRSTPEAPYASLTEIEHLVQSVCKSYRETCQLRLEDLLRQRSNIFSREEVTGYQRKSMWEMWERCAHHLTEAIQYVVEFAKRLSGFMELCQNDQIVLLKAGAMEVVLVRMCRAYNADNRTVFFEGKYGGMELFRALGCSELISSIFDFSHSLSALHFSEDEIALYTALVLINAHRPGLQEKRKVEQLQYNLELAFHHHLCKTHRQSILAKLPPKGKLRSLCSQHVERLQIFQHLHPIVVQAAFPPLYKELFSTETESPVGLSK
Sequence of Peroxisome proliferator-activated receptor gamma (Homo sapiens) (P37231 whole entry, looked up, the tested form may be a part): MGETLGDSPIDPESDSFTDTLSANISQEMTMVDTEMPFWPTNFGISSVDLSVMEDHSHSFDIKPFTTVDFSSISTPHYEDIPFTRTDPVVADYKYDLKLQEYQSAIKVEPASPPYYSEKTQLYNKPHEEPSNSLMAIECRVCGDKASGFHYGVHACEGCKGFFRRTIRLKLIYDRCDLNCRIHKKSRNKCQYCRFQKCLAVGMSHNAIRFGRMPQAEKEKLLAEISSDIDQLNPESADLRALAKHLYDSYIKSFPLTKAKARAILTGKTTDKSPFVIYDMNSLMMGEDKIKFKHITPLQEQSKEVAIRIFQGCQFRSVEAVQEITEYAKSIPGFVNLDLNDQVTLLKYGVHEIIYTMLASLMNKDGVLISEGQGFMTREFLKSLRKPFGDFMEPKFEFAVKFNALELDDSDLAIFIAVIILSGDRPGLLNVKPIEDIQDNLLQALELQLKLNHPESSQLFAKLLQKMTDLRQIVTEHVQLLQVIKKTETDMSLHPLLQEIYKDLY

As for `CC1(C)CCC(=Cc2ccc(Cl)cc2)C1(O)Cn1cncn1` (configuration not stated), the outcome in assay [1], in assay [2], in [3], in assay [4], in assay [6] and in assay [7] was inactive. The call in [8], in assay [9], in assay [10], in assay [11] and in assay [13] was inactive. The AC50 was 9.33 µM (active) in assay [5] and 5.3 µM (active) in assay [12].

Consider `CNC(=O)Oc1cccc2ccccc12`, for which the AC50 in [1] is 20 µM (active). In addition, the call in assay [2], in [3], in assay [5], in assay [6], in assay [14] and in [15] was inactive. Also, the compound was classed as inactive in [7], in [8], in assay [9], in assay [16], in [10] and in assay [11]. Besides, the outcome in assay [12] and in assay [13] was inactive.

As to `CCOP(=S)(OCC)Oc1nc(Cl)n(C(C)C)n1`, the result in [1], in assay [17], in [2], in assay [3], in assay [14] and in [15] was inactive. For the same compound, the compound was classed as inactive in [8], in assay [9], in [16], in assay [10], in assay [11] and in assay [12]. Also, the result in assay [13] was inactive. In addition, the AC50 in assay [5] is 2.39 µM (active).

With `COc1ccc(-c2ccccc2)cc1NNC(=O)OC(C)C`, the result in [1], in [17], in assay [2], in assay [4], in [5] and in assay [14] was inactive. For the same compound, the compound was classed as inactive in assay [7], in assay [8], in [9], in assay [16], in assay [10] and in assay [11]. The outcome in [12] and in assay [13] was inactive. Further, the AC50 in assay [18] was 50 µM (active).
